# Activity calls are given as the source filed them. Rule for the calls: active = hit-call score of the fitted dose curve at least 0.9, where 1 is the maximum; inactive = score below 0.9.
# Experiments:
# [1] = ATG_ISRE_CIS: Attagene CIS-FACTORIAL HepG2 Assay for human Interferon Regulatory Factor 1 (IRF1) binding to an Interferon-Stimulated Response Element (ISRE) (AID 2282948); conditions: HepG2 ISRE cis-reporter (Attagene), mRNA transcription readout; actives raise or lower the signal
# How it was run: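 Transiently transfected HepG2 cells carrying cis-element reporter units, dosed 24 hours. Reporter mRNA quantified by RT-PCR, fluorescent primer extension, HpaI digestion and capillary electrophoresis. Bidirectional fitting relative to DMSO.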
# [2] = ATG_M_32_CIS: Attagene CIS-FACTORIAL HepG2 Assay for M32 Transcription Factor (Internal Marker) (AID 2282949); conditions: HepG2 Attagene cis-factorial M32 reporter, mRNA; actives raise or lower the signal;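 note: background control marker of the multiplexed CIS panel rather than a real target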
# How it was run: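 HepG2 cells transiently transfected with multiplexed cis-regulated reporter units, dosed 24 h. Reporter mRNA quantified by RT-PCR, 6-FAM labelling, HpaI digestion and capillary electrophoresis; bidirectional fit vs DMSO.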
# [3] = ATG_M_06_CIS: Attagene CIS-FACTORIAL HepG2 Assay for M06 Transcription Factor (Internal Marker) (AID 2282950); conditions: HepG2 Attagene CIS-FACTORIAL M06 internal marker reporter; actives raise or lower the signal
# How it was run: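 Measured 24 h post-dosing in transiently transfected HepG2 cells, this internal-marker endpoint reports reporter mRNA via RT-PCR with fluorescent primer extension and capillary electrophoresis. DMSO served as negative control and baseline for bidirectional fitting.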
# [4] = target: Hypoxia-inducible factor 1-alpha (Homo sapiens) (UniProt Q16665); experiment: ATG_HIF1a_CIS: Attagene CIS-FACTORIAL HepG2 Assay for human Hypoxia Inducible Factor 1 (HIF1A) (AID 2282951); conditions: HepG2 Attagene cis-factorial HIF1a reporter transcription; actives raise or lower the signal
# How it was run: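 Activity is fitted in both directions relative to DMSO. Reporter transcripts are read by RT-PCR, fluorescent primer extension and capillary electrophoresis after 24 h chemical treatment. The cells are HepG2 carrying transiently transfected cis-element-driven reporter units responding to endogenous factors.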
# [5] = target: Heat shock factor protein 1 (Homo sapiens) (UniProt Q00613); experiment: ATG_HSE_CIS: Attagene CIS-FACTORIAL HepG2 Assay for human Heat Shock Transcription Factor 1 (HSE) (AID 2282953); conditions: HepG2 HSE cis-reporter, Attagene RNA transcription; actives raise or lower the signal
# How it was run: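 Reporter mRNA induction in HepG2 is measured 24 h after dosing, using transiently transfected multiplexed cis-regulated reporter units. Signal comes from capillary electrophoresis of labelled RT-PCR products, with DMSO as negative control.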
# [6] = ATG_MRE_CIS: Attagene CIS-FACTORIAL HepG2 Assay for human Metal Responsive Element (MRE) (AID 2282954); conditions: HepG2 MRE cis-reporter transcription, Attagene multiplex; actives raise or lower the signal
# How it was run: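 Transient MRTU transfection of HepG2 (FuGene 6); 24 h dosing; total RNA → oligo(dT) RT, PCR, 6-FAM primer extension, HpaI cut, CE. Bidirectional fit vs DMSO.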
# [7] = ATG_PBREM_CIS: Attagene CIS-FACTORIAL HepG2 Assay for human Phenobarbital-responsive Enhancer Module (PBREM) (AID 2282955); conditions: HepG2 PBREM cis-reporter, Attagene multiplexed transcription; actives raise or lower the signal
# How it was run: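 Endogenous transcription factor activity was read from reporter transcripts in transiently transfected human HepG2 liver cells after 24 h dosing. RT-PCR products were fluorescently labelled, HpaI-cut and sized by capillary electrophoresis; activity fitted bidirectionally against DMSO baseline.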
# [8] = target: Paired box protein Pax-6 (Homo sapiens) (UniProt P26367); experiment: ATG_Pax6_CIS: Attagene CIS-FACTORIAL HepG2 Assay for human Paired Box 6 (PAX6) (AID 2282956); conditions: HepG2 CIS-FACTORIAL PAX6 reporter transcription, RNA readout; actives raise or lower the signal
# How it was run: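 HepG2 cells transiently transfected with cis-promoter-driven multiplexed reporter units sensing endogenous transcription factor activity; 24 h chemical exposure. Reporter mRNA quantified by RT-PCR, 6-FAM labelling, HpaI digestion and capillary electrophoresis; bidirectional fit versus DMSO baseline.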
# [9] = ATG_PXRE_CIS: Attagene CIS-FACTORIAL HepG2 Assay for human Pregnane X Receptor Element (PXRE) (AID 2282957); conditions: HepG2 Attagene CIS-FACTORIAL PXRE reporter, mRNA; actives raise or lower the signal
# How it was run: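 Cis-element reporter mRNA in human hepatoma HepG2 cells is measured 24 h post-dosing by RT-PCR, primer-extension labeling and capillary electrophoresis; gain or loss of signal is fitted relative to DMSO.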
# [10] = ATG_PPRE_CIS: Attagene CIS-FACTORIAL HepG2 Assay for human Peroxisome Proliferator-activated Response Element (PPRE) (AID 2282958); conditions: HepG2 PPRE cis-element reporter, Attagene transcription factor profiling; actives raise or lower the signal
# How it was run: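 Endogenous PPRE-driven transcription is measured in HepG2 cells carrying transfected multi-reporter constructs. Reporter transcripts are quantified by RT-PCR, HpaI digestion and capillary electrophoresis 24 h after dosing. DMSO baseline, bidirectional fit.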
# [11] = ATG_RORE_CIS: Attagene CIS-FACTORIAL HepG2 Assay for human RAR-related Orphan Receptor Element (RORE) (AID 2282959); conditions: HepG2 Attagene cis-factorial RORE reporter, mRNA; actives raise or lower the signal
# How it was run: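 RORE reporter transcripts reflecting endogenous factor activity were read after 24 h compound exposure of transfected HepG2 cells, using reverse transcription, PCR, fluorescent labelling and capillary electrophoresis sizing. Gain or loss fitted against DMSO.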
# [12] = target: Transcription factor Sp1 (Homo sapiens) (UniProt P08047); experiment: ATG_Sp1_CIS: Attagene CIS-FACTORIAL HepG2 Assay for human Specificity Protein 1 (Sp1) (AID 2282961); conditions: HepG2 Sp1 cis-reporter transcription, actives raise or lower the signal
# How it was run: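 Read-out is reporter transcript level, measured by RT-PCR and fluorescent capillary electrophoresis after 24 h chemical treatment. System: transiently transfected HepG2 cells reporting endogenous transcription factor activity; gain or loss fitted against DMSO baseline.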
# [13] = ATG_SREBP_CIS: Attagene CIS-FACTORIAL HepG2 Assay for human Sterol Regulatory Element Binding (SREBP) (AID 2282962); conditions: HepG2 Attagene cis-factorial SREBP reporter, mRNA; actives raise or lower the signal
# How it was run: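 HepG2 cells transiently transfected with multiplexed cis-promoter reporter units sensing endogenous transcription factors; reporter mRNA measured 24 h after dosing by RT-PCR, 6-FAM labeling, HpaI digestion and capillary electrophoresis. Bidirectional fit versus DMSO.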
# [14] = target: Signal transducer and activator of transcription 3 (Homo sapiens) (UniProt P40763); experiment: ATG_STAT3_CIS: Attagene CIS-FACTORIAL HepG2 Assay for human Signal Transducer and Activator of Transcription 3 (STAT3) (AID 2282963); conditions: HepG2, Attagene cis-factorial STAT3 reporter transcription; actives raise or lower the signal
# How it was run: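 Endogenous STAT3-responsive cis-element activity was read in transiently transfected HepG2 cells after 24 h treatment. Reporter transcripts were quantified via RT-PCR and capillary electrophoresis, with DMSO as negative control and bidirectional curve fitting.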
# [15] = ATG_TA_CIS: Attagene CIS-FACTORIAL HepG2 Assay for human TA Basal Promoter (AID 2282964); conditions: HepG2 Attagene CIS-factorial TA basal promoter reporter; actives raise or lower the signal
# How it was run: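 Cis-factorial format in HepG2: reporters report endogenous factors, not chimeric Gal4 fusions. After 24 h treatment, reporter transcripts were measured by RT-PCR-capillary electrophoresis fluorescence, analysed bidirectionally versus DMSO.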
# [16] = ATG_TCF_b_cat_CIS: Attagene CIS-FACTORIAL HepG2 Assay for human T-Cell-Factor with beta-catenin (TCF/b-cat) (AID 2282965); conditions: HepG2 TCF/beta-catenin cis-reporter transcription, actives raise or lower the signal
# How it was run: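 Measured: reporter mRNA in HepG2 transiently transfected with cis-promoter reporter units, 24 h after chemical addition. Fitting was bidirectional, DMSO as negative control.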
# [17] = ATG_TAL_CIS: Attagene CIS-FACTORIAL HepG2 Assay for human TAL Basal Promoter (AID 2282966); conditions: HepG2 Attagene cis-factorial TAL promoter reporter; actives raise or lower the signal;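 note: background control endpoint measuring basal TAL promoter reporter mRNA not a specific factor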
# How it was run: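 In this cell-based multiplex, HepG2 liver cells bearing cis-promoter reporter constructs are dosed for 24 hours. Total RNA is reverse-transcribed and amplified, labelled fragments are sized by capillary electrophoresis, and signal changes are fitted bidirectionally versus DMSO.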
# [18] = ATG_TGFb_CIS: Attagene CIS-FACTORIAL HepG2 Assay for human Transforming Growth Factor (TGF) (AID 2282967); conditions: HepG2 Attagene CIS TGFb reporter, mRNA transcription; actives raise or lower the signal
# How it was run: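 Multiplexed cis-reporter HepG2 system, 24 h treatment; mRNA induction read by fluorescence after RT-PCR and CE; DMSO negative control, bidirectional curve fitting.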
# [19] = target: Hepatocyte nuclear factor 6 (Homo sapiens) (UniProt Q9UBC0); experiment: ATG_HNF6_CIS: Attagene CIS-FACTORIAL HepG2 Assay for human Hepatocyte Nuclear Factor 6 (HNF6) (AID 2282952); conditions: HepG2 Attagene cis-factorial HNF6 reporter transcription; actives raise or lower the signal
# How it was run: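 Transiently transfected HepG2 cells expressing cis-regulated reporter transcription units were exposed to chemical for 24 h in a 24-well format. Reporter transcript abundance was determined by fluorescence capillary electrophoresis.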
# [20] = ATG_Sox_CIS: Attagene CIS-FACTORIAL HepG2 Assay for human SRY-box transcription factor (SOX) (AID 2282960); conditions: HepG2 Attagene cis-factorial SOX reporter, mRNA; actives raise or lower the signal
# How it was run: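 Reporter transcripts, measured by RT-PCR and capillary electrophoresis of labelled fragments, report endogenous SOX transcription factor activity. Transiently transfected human HepG2 cells receive chemical for 24 h; changes in either direction are fitted relative to DMSO.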
# Chain of Paired box protein Pax-6 (Homo sapiens) (P26367 whole entry, looked up): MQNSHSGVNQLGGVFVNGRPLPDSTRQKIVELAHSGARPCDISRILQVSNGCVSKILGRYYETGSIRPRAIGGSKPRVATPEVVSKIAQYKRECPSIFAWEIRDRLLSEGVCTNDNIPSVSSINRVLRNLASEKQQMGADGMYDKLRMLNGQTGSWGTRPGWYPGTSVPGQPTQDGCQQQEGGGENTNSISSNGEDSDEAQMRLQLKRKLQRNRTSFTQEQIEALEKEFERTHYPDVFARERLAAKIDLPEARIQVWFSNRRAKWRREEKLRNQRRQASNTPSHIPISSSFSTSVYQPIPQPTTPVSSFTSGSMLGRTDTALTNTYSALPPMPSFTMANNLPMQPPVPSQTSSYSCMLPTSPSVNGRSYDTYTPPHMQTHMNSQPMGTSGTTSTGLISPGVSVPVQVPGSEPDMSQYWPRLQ
# Chain of Hypoxia-inducible factor 1-alpha (Homo sapiens) (Q16665 whole entry, looked up): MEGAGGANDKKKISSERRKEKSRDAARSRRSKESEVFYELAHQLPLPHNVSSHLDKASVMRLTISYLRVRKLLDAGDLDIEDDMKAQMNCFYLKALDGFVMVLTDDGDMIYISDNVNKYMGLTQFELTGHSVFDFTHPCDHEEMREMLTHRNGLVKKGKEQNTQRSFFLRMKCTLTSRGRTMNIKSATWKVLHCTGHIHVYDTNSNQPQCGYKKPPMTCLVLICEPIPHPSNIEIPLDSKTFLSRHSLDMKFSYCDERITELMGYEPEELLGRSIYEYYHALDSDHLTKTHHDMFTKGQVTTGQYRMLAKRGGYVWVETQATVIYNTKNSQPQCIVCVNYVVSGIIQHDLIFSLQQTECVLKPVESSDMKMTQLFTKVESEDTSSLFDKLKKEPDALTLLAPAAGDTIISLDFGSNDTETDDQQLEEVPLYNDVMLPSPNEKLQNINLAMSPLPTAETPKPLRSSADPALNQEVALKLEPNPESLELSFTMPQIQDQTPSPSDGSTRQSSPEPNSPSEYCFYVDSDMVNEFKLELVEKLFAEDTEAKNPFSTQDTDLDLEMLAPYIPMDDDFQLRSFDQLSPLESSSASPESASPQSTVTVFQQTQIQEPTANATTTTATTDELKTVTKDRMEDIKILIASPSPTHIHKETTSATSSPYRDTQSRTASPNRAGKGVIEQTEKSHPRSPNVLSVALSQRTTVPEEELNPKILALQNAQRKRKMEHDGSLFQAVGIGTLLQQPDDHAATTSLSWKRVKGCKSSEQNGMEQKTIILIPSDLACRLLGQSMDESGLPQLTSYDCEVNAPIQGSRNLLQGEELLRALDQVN
# Chain of Heat shock factor protein 1 (Homo sapiens) (Q00613 whole entry, looked up): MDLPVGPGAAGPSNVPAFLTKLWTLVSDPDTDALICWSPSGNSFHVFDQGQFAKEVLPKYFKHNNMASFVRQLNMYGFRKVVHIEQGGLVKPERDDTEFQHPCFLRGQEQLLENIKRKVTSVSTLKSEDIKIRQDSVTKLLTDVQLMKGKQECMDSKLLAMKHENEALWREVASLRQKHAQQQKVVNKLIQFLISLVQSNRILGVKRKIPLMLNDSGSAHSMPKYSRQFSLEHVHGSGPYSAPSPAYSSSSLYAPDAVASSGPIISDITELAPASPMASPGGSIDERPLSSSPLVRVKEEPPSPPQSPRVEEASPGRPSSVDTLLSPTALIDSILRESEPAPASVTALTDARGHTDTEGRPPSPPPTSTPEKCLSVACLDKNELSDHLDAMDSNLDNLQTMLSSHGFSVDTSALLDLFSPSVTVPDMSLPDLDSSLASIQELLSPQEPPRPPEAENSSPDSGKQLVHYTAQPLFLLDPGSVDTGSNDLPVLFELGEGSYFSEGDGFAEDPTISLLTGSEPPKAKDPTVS
# Chain of Signal transducer and activator of transcription 3 (Homo sapiens) (P40763 whole entry, looked up): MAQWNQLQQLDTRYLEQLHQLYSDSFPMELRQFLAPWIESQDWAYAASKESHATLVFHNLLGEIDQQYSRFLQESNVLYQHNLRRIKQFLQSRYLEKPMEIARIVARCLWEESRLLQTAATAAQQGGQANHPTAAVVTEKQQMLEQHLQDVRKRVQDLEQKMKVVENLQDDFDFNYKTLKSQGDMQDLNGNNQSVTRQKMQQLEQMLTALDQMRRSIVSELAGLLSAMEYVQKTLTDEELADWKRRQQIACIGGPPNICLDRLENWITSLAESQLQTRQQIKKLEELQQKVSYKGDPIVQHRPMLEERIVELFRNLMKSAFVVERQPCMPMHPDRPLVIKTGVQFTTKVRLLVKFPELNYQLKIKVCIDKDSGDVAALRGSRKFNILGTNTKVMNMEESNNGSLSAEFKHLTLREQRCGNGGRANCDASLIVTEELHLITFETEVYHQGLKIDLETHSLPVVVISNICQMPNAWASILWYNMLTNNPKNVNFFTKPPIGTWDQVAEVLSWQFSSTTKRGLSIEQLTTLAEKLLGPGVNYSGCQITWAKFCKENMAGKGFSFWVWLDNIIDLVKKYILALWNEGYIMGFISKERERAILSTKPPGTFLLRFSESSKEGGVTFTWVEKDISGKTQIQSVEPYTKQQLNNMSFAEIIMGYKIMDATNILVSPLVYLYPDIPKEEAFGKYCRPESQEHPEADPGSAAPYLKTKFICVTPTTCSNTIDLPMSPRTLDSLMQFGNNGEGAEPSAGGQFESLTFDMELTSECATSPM
# Chain of Transcription factor Sp1 (Homo sapiens) (P08047 whole entry, looked up): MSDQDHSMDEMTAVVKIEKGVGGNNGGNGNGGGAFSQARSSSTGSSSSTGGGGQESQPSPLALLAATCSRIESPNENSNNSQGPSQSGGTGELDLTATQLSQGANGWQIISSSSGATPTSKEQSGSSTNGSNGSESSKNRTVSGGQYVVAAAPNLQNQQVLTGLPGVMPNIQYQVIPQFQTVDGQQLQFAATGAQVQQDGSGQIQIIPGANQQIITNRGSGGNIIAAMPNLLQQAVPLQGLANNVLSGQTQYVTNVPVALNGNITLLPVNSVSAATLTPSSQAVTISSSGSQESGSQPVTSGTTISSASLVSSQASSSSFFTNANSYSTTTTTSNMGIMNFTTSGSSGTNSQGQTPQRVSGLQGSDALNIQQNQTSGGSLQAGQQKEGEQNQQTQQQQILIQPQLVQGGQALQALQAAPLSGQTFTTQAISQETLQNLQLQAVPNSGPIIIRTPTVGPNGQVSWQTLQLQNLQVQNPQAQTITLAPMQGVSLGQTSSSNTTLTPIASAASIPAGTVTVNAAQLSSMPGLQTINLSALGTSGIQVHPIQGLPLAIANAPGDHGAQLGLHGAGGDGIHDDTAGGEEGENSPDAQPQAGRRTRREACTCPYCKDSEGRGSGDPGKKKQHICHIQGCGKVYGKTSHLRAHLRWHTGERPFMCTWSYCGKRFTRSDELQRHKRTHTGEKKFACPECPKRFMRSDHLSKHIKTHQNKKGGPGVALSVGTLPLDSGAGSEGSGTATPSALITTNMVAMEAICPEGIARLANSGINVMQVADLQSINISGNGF
# Chain of Hepatocyte nuclear factor 6 (Homo sapiens) (Q9UBC0 whole entry, looked up): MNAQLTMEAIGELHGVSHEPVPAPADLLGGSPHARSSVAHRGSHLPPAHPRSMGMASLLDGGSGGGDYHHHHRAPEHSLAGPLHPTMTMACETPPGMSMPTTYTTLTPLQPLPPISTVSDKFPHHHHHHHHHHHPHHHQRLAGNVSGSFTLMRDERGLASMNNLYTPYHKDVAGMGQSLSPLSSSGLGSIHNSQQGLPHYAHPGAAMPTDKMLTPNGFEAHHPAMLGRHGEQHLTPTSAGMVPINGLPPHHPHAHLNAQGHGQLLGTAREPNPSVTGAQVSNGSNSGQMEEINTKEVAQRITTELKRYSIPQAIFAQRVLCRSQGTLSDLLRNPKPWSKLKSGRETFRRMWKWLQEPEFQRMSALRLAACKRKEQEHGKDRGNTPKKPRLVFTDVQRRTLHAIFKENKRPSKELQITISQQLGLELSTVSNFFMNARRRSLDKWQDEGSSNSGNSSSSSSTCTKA
compound,measurement,setting,value
CCOC=O,outcome,[1],inactive
same,outcome,[2],inactive
same,outcome,[3],inactive
same,outcome,[4],inactive
same,outcome,[5],inactive
same,outcome,[6],inactive
same,outcome,[7],inactive
same,outcome,[8],inactive
same,outcome,[9],inactive
same,outcome,[10],inactive
same,outcome,[11],inactive
same,outcome,[12],inactive
same,outcome,[13],inactive
same,outcome,[14],inactive
same,outcome,[15],inactive
same,outcome,[16],inactive
same,outcome,[17],inactive
same,outcome,[18],inactive
CCCCC=O,outcome,[1],inactive
same,outcome,[2],inactive
same,outcome,[3],inactive
same,outcome,[4],inactive
same,outcome,[19],inactive
same,outcome,[5],inactive
same,outcome,[6],inactive
same,outcome,[8],inactive
same,AC50,[9],27.2 µM (active)
same,outcome,[11],inactive
same,outcome,[20],inactive
same,outcome,[13],inactive
same,outcome,[14],inactive
same,outcome,[15],inactive
same,outcome,[16],inactive
same,outcome,[17],inactive
same,outcome,[18],inactive
